Screens (PubChem)
KB-3-1 tox: qHTS assay for MDR1-selective chemotherapeutics: Primary screen using the parental adenocarcinoma cell KB-3-1; KB-3-1 viability, CellTiter-Glo ATP luminescence, 72 h; Potency, µM (titrated, usually from 46.1 µM), hits mostly cytotoxic; 1.4% of 400,000 active; AID 1347075, 2019; note: % is set by controls: 0 for no effect and ±100 for the full control effect; nearly all actives have a fitted effect of over 60% in size
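KB-3-1 cells, DMEM (no phenol red) + 10% FBS; compound by pin transfer, 72 h, 37 °C. Readout: CellTiter-Glo luminescence after 10 min. Data normalized, curve-fitted.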
KB-V1 MDR tox: qHTS assay for MDR1-selective chemotherapeutics: Primary screen using the drug-selected MDR subline cells KB-V1; 3.4% of 400,000 active; Potency, µM (series often up to 46.1 µM), hits mostly cytotoxic; KB-V1 MDR cells viability, CellTiter-Glo, 72 h; note: % is set by controls: 0 for no effect and ±100 for the full control effect; nearly all actives have a fitted effect of over 60% in size
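qHTS viability screen in drug-selected KB-V1 MDR cells: 72 h compound treatment at 37 degrees C, ATP luminescence end point.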
MCF10A rerep: A quantitative high throughput screen for small molecules that induce DNA re-replication in MCF 10a normal breast cells. 2.9% of 350,000 active. AID 624296, 2012. MCF 10A DNA re-replication, Hoechst nuclear intensity, 48 h. Potency, µM (series often up to 46.1 µM), for inactives: top-dose activity, positive = re-replication, usual class: activators; note: % of control where 0% means no effect; nearly all actives have a fitted effect of over 50% in size
ELG1 repair inh: qHTS screen for small molecules that inhibit ELG1-dependent DNA repair in human embryonic kidney (HEK293T) cells expressing luciferase-tagged ELG1; HEK293T ELG1-luciferase reporter, luminescence, 16 h; DNA damage induced by 5-fluorouridine; 2.3% of 330,000 active; AID 504467, 2011; Potency, µM (titrated, usually from 46.1 µM), without a hit: at the top dose activity change, negative = inhibition, hits mostly inhibitors; note: % is set by controls: 0 for no effect and ±100 for the full control effect; nearly all actives have a fitted effect of over 55% in size
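Overnight (16 hr) co-exposure of 2,000 cells/well to 5-fluorouridine and compound at 37 °C preceded detection. Luciferase was quantified via ONE-Glo luminescence; loss of signal denotes inhibition.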
SW480 rereplic: A quantitative high throughput screen for small molecules that induce DNA re-replication in SW480 colon adenocarcinoma cells; AID 624297, 2012; SW480 DNA re-replication, Hoechst DNA content imaging, 48 h; 1.8% of 340,000 active; Potency, µM (doses to about 46.1 µM), for inactives: top-dose re-replication activation, actives largely listed as activators; note: % of control where 0% means no effect; nearly all actives have a fitted effect of over 55% in size
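First, 250 cells per well were seeded. Next, compound or vehicle (23 nL) was pinned in, plates sat 48 hr at 37 C. Finally Hoechst was added for 40 min before fluorescence scanning.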
ELG1 FLuc counter: qHTS screen for small molecules that inhibit ELG1-dependent DNA repair: Hit Confirmation in Cell-Based Luciferin Assay | AID 624247, 2012 | Potency, µM (series often up to 46.1 µM), for the others: top-dose activity change, negative = inhibition, most hits filed as inhibitors | cell-free firefly luciferase luminescence counter-screen, ViewLux | 3% of 350 active | shares compounds with ELG1 repair inh; note: % is set by controls: 0 for no effect and ±100 for the full control effect
ELG1-Luc inh: HTS assay for small molecules that inhibit ELG1-dependent DNA repair in human embryonic kidney (HEK293T) cells expressing luciferase-tagged ELG1: Hit Confirmation. shares compounds with ELG1 repair inh. HEK293T ELG1-luciferase levels, luminescence; cells co-treated with 5-fluorouridine. Potency, µM (highest dose often 46.1 µM), for the others: top-dose activity change, negative = inhibition, actives largely listed as inhibitors. 68% of 670 active; note: % is set by controls: 0 for no effect and ±100 for the full control effect; nearly all actives have a fitted effect of over 55% in size
ELG1-Luc MMS: confirmation of human ELG1 repair inhibitors, MMS stimulated | shares compounds with ELG1 repair inh | HEK293T luciferase-tagged ELG1 level, MMS stimulated | Potency, µM (doses to about 46.1 µM), for the others: at the top dose activity change, negative = inhibition, usual class: inhibitors | 53% of 670 active; note: % is set by controls: 0 for no effect and ±100 for the full control effect; nearly all actives have a fitted effect of over 60% in size
ELG1 5FU viab: qHTS screen for small molecules that inhibit ELG1-dependent DNA repair: Hit Confirmation with 5FU Viability | Potency, µM (highest dose often 46.1 µM), for the others: at the top dose activity change, negative = viability loss, actives largely listed as cytotoxic | AID 624250, 2012 | cell viability with 5-FU, ELG1-dependent repair | shares compounds with ELG1 repair inh | 670 tested, under 10 active;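 note: ELG1-luc HEK293T cells cotreated with 5-fluorouridine at 10 µM final; viability measured 16 h after compound addition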
ELG1 MMS cell: qHTS screen for small molecules that inhibit ELG1-dependent DNA repair: Hit Confirmation with MMS Viability; shares compounds with ELG1 repair inh; Cell viability with MMS, ELG1-dependent DNA repair; Potency, µM (series often up to 46.1 µM), inactives show at the highest dose activity change, negative = viability loss, actives largely listed as cytotoxic; 33% of 670 active; AID 624251, 2012;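 note: ELG1-luc HEK293T cells co-treated with 10 µM MMS; viability read 16 h after compound addition; % is set by controls: 0 for no effect and ±100 for the full control effect; nearly all actives have a fitted effect of over 60% in size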
ELG1 unstim viab: qHTS screen for small molecules that inhibit ELG1-dependent DNA repair: Hit Confirmation with Unstimulated Viability Assay. Potency, µM (series often up to 45.9 µM), inactives show at the highest dose activity change, negative = loss of viability, most hits filed as cytotoxic. AID 624252, 2012. 8% of 900 active. cell viability counter-screen, unstimulated, luminescence. shares compounds with ELG1 repair inh;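 note: compound exposure lasted 16 hours before reading; % is set by controls: 0 for no effect and ±100 for the full control effect; nearly all actives have a fitted effect of over 55% in size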
FLuc enzyme: qHTS screen for small molecules that inhibit ELG1-dependent DNA repair: Hit Confirmation in Biochemical Luciferin Assay. shares compounds with ELG1 repair inh. purified firefly luciferase, luminescence counter-screen. Potency, µM (top dose mostly 57.5 µM), for the others: at the highest dose activity, negative = inhibition, actives largely listed as inhibitors. 10% of 350 active. AID 624253, 2012; note: % is set by controls: 0 for no effect and ±100 for the full control effect
Active calls of the source: *; i = inactive; ? = inconclusive; . = no result shown. Sampled rows, rich in hits. Any-hit rate of the full collection: about 8.1%. Calls come from the whole dose curve; as a rule, active = well fitted curve in the direction sought with a large enough effect; inconclusive = small, poorly fitted or top-dose-only effect, or another doubt; inactive = no such curve, though single readings can be large; an effect the other way counts as inactive or inconclusive. Potency is the fitted concentration of half-maximal effect.

SMILES	KB-3-1 tox	KB-V1 MDR tox	MCF10A rerep	ELG1 repair inh	SW480 rereplic	ELG1 FLuc counter	ELG1-Luc inh	ELG1-Luc MMS	ELG1 5FU viab	ELG1 MMS cell	ELG1 unstim viab	FLuc enzyme
CC1O[C@@H](OC2CC[C@@]3(C=O)C4CC[C@]5(C)C(C6=CC(=O)OC6)CC[C@@]5(O)C4CC[C@]3(O)C2)C(O)C(O)C1O (stereo not given in full)	.	.	.	.	.	?	0.32µM*	0.16µM*	?	0.28µM*	0.14µM*	-8%
COc1cc2c(c(OC)c1)C(=O)OC(C)CCCC(=O)CCCCC2 (stereo not given)	i	i	?	-14%	0%	.	.	.	.	.	.	.
COc1cc2c(c(OC)c1OC)-c1ccc(O)c(=O)cc1C(NC(C)=O)CC2 (stereo not given)	0.0082µM*	?	?	?	?	22%	.	.	.	.	-5%	1%
CCCC(=O)O[C@@H]1[C@@H](C)[C@@]2(O)[C@@H](C=C(CO)C[C@]3(O)C(=O)C(C)=C[C@@H]23)[C@@H]2C(C)(C)[C@]12OC(=O)CCC	.	.	.	.	.	.	.	.	.	.	?	.
C[C@H]1CCC[C@@H](O)CCC/C=C/c2cc(O)cc(O)c2C(=O)O1	i	?	10µM*	2.8µM*	?	.	4µM*	4µM*	-7%	?	?	.
